Screening data as filed in PubChem.
In the library only some 3.4% were active in any assay of this set; here they are far more common.
hgDAF-12 ag = H. glycines DAF-12 receptor agonists, primary screen, cell-based, luminescence, HEK293, GAL4 fusion, UAS-luciferase; activation, % at 6.8 µM; 1.8% of 370,000 active; HEK293 GAL4-hgDAF12 UAS-luciferase reporter, agonist luminescence; normalized to butyrate control; AID 687014, 2013; Nuclear hormone receptor DAF-12 (Heterodera glycines), GAL4 fusion;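 active = activation above a cutoff set at the mean of all screened compounds plus 3 SD, cut at about 10% in these data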
ssDAF-12 act = S. stercoralis DAF-12 nuclear receptor activators, primary screen, cell-based, luminescence, HEK293, GRIP1 co-expression, lit1-tk-luc; Nuclear hormone receptor DAF-12 (Strongyloides stercoralis); HEK293 ssDAF-12/GRIP1 lit1-tk-luc reporter; % of 3 µM dafachronic acid response; activation, % at 6.8 µM; 1% of 370,000 active; AID 652126, 2013;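 active = activation above the mean over all tested compounds plus 3 SD, cut at about 0.9% in these data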
NF-kB expr up = activators of NF-kB expression in neurons, primary screen, cell-based, HTS; human neuronal cells, NF-kB reporter expression; hits give high values; fold change at 12.5 µM; 1.6% of 190,000 active; AID 1239, 2008; in the data active = fold change above about 3.3
APP 5'UTR act = activators of APP 5'UTR luciferase reporter, primary screen, SH-SY5Y cells | SH-SY5Y APP 5'UTR luciferase reporter, luminescence; zero percent = DMSO vehicle wells | activation, % at 2 µM | 1% of 190,000 active;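 active = activation above a set limit, based on mean plus 3 SD of controls, cut at about 140% in these data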
hcDAF-12 act = H. contortus DAF-12 nuclear receptor activators, primary screen, cell-based, luminescence, HEK293, lit1-tk-luc reporter; AID 652067, 2013; HEK293 hcDAF-12 lit1-tk-luc reporter; 0% DMSO, 100% Δ7-dafachronic acid; activation, % at 6.8 µM; 1.4% of 370,000 active;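 active = activation above the mean of all tested compounds plus 3 SD, cut at about 5.5% in these data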
hgDAF12 conf = H. glycines DAF-12 receptor agonists, confirmation, cell-based, luminescence, HEK293, GAL4-LBD fusion; activation, % at 6.8 µM; 80% of 3,300 active; shares compounds with hgDAF-12 ag; HEK293 GAL4-hgDAF12 luciferase reporter, agonist mode; percent of butyrate response;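 active = mean activation over triplicate wells above the hit cutoff derived from the earlier primary screen, cut at about 11% in these data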
LXRb DAF12 ctr = LXR agonists, Gal4 luciferase reporter, confirmation, counter-screen for hgDAF-12 agonist project, cell-based, luminescence, HEK293, H. glycines campaign | shares compounds with hgDAF-12 ag | 24 h | activation, % at 6.8 µM | 3,300 tested, under 10 active | AID 743051, 2013;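 active = mean activation of the triplicate above a set limit carried over from the primary screen, none filed active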
Target sequence (P55055 whole entry, looked up, the tested form may be a part): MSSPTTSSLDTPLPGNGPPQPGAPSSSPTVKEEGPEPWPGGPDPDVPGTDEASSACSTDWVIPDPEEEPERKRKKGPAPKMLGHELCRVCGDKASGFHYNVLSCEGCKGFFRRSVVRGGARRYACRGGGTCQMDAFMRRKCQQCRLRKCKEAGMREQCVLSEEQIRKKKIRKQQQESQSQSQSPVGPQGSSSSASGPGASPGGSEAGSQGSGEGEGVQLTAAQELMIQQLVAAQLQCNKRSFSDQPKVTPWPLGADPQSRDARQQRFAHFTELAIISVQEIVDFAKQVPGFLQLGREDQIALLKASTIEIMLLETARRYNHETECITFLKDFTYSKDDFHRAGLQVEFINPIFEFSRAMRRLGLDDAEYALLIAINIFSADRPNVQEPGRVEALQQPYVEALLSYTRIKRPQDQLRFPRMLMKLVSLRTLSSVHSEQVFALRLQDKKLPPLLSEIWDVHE
Large screens that a line does not name were inactive (follow-up assays come after a bar, where shown); ! = not active in a repeat.

N#C/C(=C\c1c[nH]c2ccccc12)C(N)=O	none (no result: NF-kB expr up, APP 5'UTR act)
COc1ccc(S[C@]2(C(=O)N(C)C)CC(=O)N(c3ccc(Cl)cc3)[C@@H]2c2ccc(OC)cc2)cc1	none (no result: NF-kB expr up, APP 5'UTR act)
O=C(Nc1ccc(Cl)cn1)C1COc2ccccc2O1 (configuration not stated)	hgDAF-12 ag 14.2, hcDAF-12 act 6.0 | hgDAF12 conf 10.8 | LXRb DAF12 ctr inactive
Cc1ccc(NC(=O)CNCc2ccccc2OCC(=O)Nc2ccc(I)cc2)cc1	none (no result: NF-kB expr up, APP 5'UTR act)
CCOc1ccc(CN(CCC#N)C(=S)NC(=O)c2ccccc2)cc1	hgDAF-12 ag 17 | hgDAF12 conf inactive | LXRb DAF12 ctr inactive
Cn1nnnc1SCC(=O)Nc1ccc2c(c1)OCCO2	hgDAF-12 ag 15 | hgDAF12 conf 14 | LXRb DAF12 ctr inactive
O=C1N(Cc2ccccc2)c2ccccc2C12CCCc1oc(CCc3ccccc3)nc12 (configuration not stated)	none (no result: NF-kB expr up, APP 5'UTR act)
Cc1ccc(OCc2nc3ccccc3[nH]2)cc1	hgDAF-12 ag 16, APP 5'UTR act 164, hcDAF-12 act 6.0 | hgDAF12 conf 13 | LXRb DAF12 ctr inactive
COc1cccc(/C=C/c2ccc3cccc(O)c3n2)c1OC	none (no result: NF-kB expr up, APP 5'UTR act)
COC(=O)[C@]12C[C@H](CC(=O)N3CCOCC3)C(=O)N(Cc3cccc4ccccc34)C1=C[C@H](C(C)(C)C)O[C@@H]2C	none (no result: NF-kB expr up, APP 5'UTR act)
O=C(O)c1cccc(-c2nnn(Cc3ccccc3)n2)c1	hgDAF-12 ag 15, hcDAF-12 act 5.7 | hgDAF12 conf 11 | LXRb DAF12 ctr inactive
O=S(=O)(c1ccccc1)n1c(CN2CCOCC2)nc2ccccc21	none (no result: NF-kB expr up, APP 5'UTR act)
CCN(CC)C(=O)c1ccc2c(c1)NC(=O)C(C)(C)O2	none (no result: NF-kB expr up, APP 5'UTR act)
COn1c(-c2ccc(Cl)cc2)nc2ncccc21	hgDAF-12 ag 13 (no result: NF-kB expr up, APP 5'UTR act) | hgDAF12 conf 11 | LXRb DAF12 ctr inactive
O=C(NC1CCCCN(Cc2cccc(F)c2)C1=O)c1ccc2ccccc2c1 (configuration not stated)	none (no result: NF-kB expr up, APP 5'UTR act)
CN1CCN(c2ccc([N+](=O)[O-])cc2C(=O)c2ccc(Br)cc2)CC1	none
Cc1ccc(Nc2nnc(SCC(=O)Nc3cccnc3Cl)s2)cc1C	hgDAF-12 ag 13.8 | hgDAF12 conf inactive | LXRb DAF12 ctr inactive
C[C@@H]1COc2cccc(N3CCSCC3)c2S(=O)(=O)N1C	none (no result: NF-kB expr up, APP 5'UTR act)
CCn1c(C)cc(C(=O)COC(=O)c2cccnc2SC)c1C	hgDAF-12 ag 15 (no result: NF-kB expr up, APP 5'UTR act) | hgDAF12 conf 14 | LXRb DAF12 ctr inactive
Nc1ccccc1NC(=O)NC(=O)c1ccccc1	hgDAF-12 ag 16, ssDAF-12 act 2.0 (no result: NF-kB expr up, APP 5'UTR act) | hgDAF12 conf 16 | LXRb DAF12 ctr inactive
CC(=O)Oc1ccc(C(=O)NCCc2ccccc2)cc1	hgDAF-12 ag 15.5 | hgDAF12 conf 14.4 | LXRb DAF12 ctr inactive
CC(=O)c1ccc(NC(=O)c2noc3c2CCCCC3)cc1	hgDAF-12 ag 13.8, NF-kB expr up 4.99, APP 5'UTR act 160.6 | hgDAF12 conf 17.1 | LXRb DAF12 ctr inactive
COc1ccccc1Cc1c(-c2ccc(Cl)cc2)nc2ccc(C)cn12	hgDAF-12 ag 14, ssDAF-12 act 1.2, hcDAF-12 act 6.1 (no result: NF-kB expr up, APP 5'UTR act) | hgDAF12 conf 15 | LXRb DAF12 ctr inactive
Cc1nc2c(ccc3nc(NC(=O)C4CC4)sc32)s1	hgDAF-12 ag 15, NF-kB expr up 4.7 | hgDAF12 conf 12 | LXRb DAF12 ctr inactive
COc1cc(N)ccc1NC(=O)c1cc2ccccc2o1	hgDAF-12 ag 17.4 (no result: NF-kB expr up, APP 5'UTR act) | hgDAF12 conf inactive | LXRb DAF12 ctr inactive
CN1C(=O)c2cc(NC(=O)Nc3ccccc3)ccc2OC[C@H]2O[C@@H](CC(=O)NCc3ccc(-c4ccccc4)cc3)CC[C@@H]21	none (no result: NF-kB expr up, APP 5'UTR act)
COc1ccccc1NC(=O)Nc1ccc(C(=O)N2CCCCC2)cc1	hgDAF-12 ag 13.6 (no result: NF-kB expr up, APP 5'UTR act) | hgDAF12 conf 10.8 | LXRb DAF12 ctr inactive
COC(=O)[C@H](CC(C)C)N(Cc1cn(CC2CCCCC2)nn1)S(=O)(=O)c1ccc(F)cc1Br	none (no result: NF-kB expr up, APP 5'UTR act)
COc1ccc(-n2ncc3c(NC(C)C)ncnc32)cc1	hgDAF-12 ag 19, NF-kB expr up 4, APP 5'UTR act 151 | hgDAF12 conf 17 | LXRb DAF12 ctr inactive
Nc1nc(N)nc(-c2cccc(Br)c2)n1	hgDAF-12 ag 14 (no result: NF-kB expr up, APP 5'UTR act) | hgDAF12 conf 11 | LXRb DAF12 ctr inactive
COC(=O)Nc1ccc2c(c1)N(C(=O)CCN1CCN3CCCC3C1)c1ccccc1CC2 (configuration not stated)	hgDAF-12 ag 18.1! | hgDAF12 conf inactive | LXRb DAF12 ctr inactive
C/C(=N\NC(=O)c1ccc(C)cc1C)c1ccc(-n2ccnc2)cc1	hgDAF-12 ag 13.6 | hgDAF12 conf inactive | LXRb DAF12 ctr inactive
O=C(N/N=C/c1c[nH]c2ccccc12)c1cc(-c2cccc3ccccc23)n[nH]1	none
Nc1ccccc1NC1=CC(=O)CC(c2ccco2)C1 (configuration not stated)	hgDAF-12 ag 13 | hgDAF12 conf inactive | LXRb DAF12 ctr inactive
O=C(NCCSc1ccccn1)c1ccc(Cl)cc1	hgDAF-12 ag 20.9, NF-kB expr up 6.09, APP 5'UTR act 208.6 | hgDAF12 conf 16.3 | LXRb DAF12 ctr inactive
Nc1nc(-c2ccc3ccccc3c2)cs1	hgDAF-12 ag 18, NF-kB expr up 6.3, hcDAF-12 act 6.4 | hgDAF12 conf 15 | LXRb DAF12 ctr inactive
O=C(Nc1sc2c(c1C(=O)O)CCCCC2)c1ccco1	none
O=C(/C=C/c1ccc(Br)o1)Nc1nccs1	hgDAF-12 ag 14, hcDAF-12 act 5.8 | hgDAF12 conf 15 | LXRb DAF12 ctr inactive
CC(=O)c1cc(-c2ccc([N+](=O)[O-])cc2)c(=O)n2c1CCC2	none (no result: NF-kB expr up, APP 5'UTR act)
O=C(CSc1nnc(-c2ccc(Cl)cc2)n1-c1ccccc1)Nc1ccc(Oc2ccccc2)cc1	none (no result: NF-kB expr up, APP 5'UTR act)
Cc1nnc(SCC(=O)Nc2ccc(-c3nc4ccccc4s3)cc2)s1	hgDAF-12 ag 19.8, NF-kB expr up 5.64, APP 5'UTR act 157.8, hcDAF-12 act 6.0 | hgDAF12 conf 19.7 | LXRb DAF12 ctr inactive
CN1C(=O)C[C@@](C#N)(C(=O)N2CCOCC2)[C@H]1c1ccccc1	none (no result: NF-kB expr up, APP 5'UTR act)
C/C(=C\c1ccccc1)C(=O)NCCc1ccccc1	hgDAF-12 ag 18.8, NF-kB expr up 4.52, APP 5'UTR act 177.4 | hgDAF12 conf 15.9 | LXRb DAF12 ctr inactive
